This is an account of results in PubChem BioAssay (NCATS).

Molecules are shown by their SMILES. Inconclusive results are not listed. Active and inactive are the calls of the source. The call rests on the fitted dose curve; in most records, active means well fitted cell-killing curve with a large enough effect; inconclusive means small, poorly fitted or top-dose-only effect, or effect the other way; inactive means no such curve, though single readings can be large or run the other way.
Potency means the concentration at half of the fitted maximal effect.

A short description of this assay: Quantitative High-Throughput drug screen in 47 multiple myeloma cell lines against the NCATS MIPE library collection: OCIMY5_PLB cell viability assay (AID 1918988). Further: nearly all actives have a fitted effect of over 65% in size.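 On viability, % of control: 100% = DMSO-treated wells and 0% = wells with media alone.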 Conditions: OCI-MY5 myeloma viability, ATP luminescence, 48 h; series mostly up to 45.8 µM; viability, % of control: at the top concentration. A digest of the protocol:
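Plated at 500 cells per well, myeloma lines received MIPE 4.0 compounds by pin tool. Following 48 h culture at 37 °C, CellTiter-Glo luminescence gave viability relative to DMSO and media-only controls.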
In the case of `COCCOc1nc(-c2ccc(Cl)c(Cl)c2)n(-c2ccc(NC(=O)CCl)cc2)n1`, the Potency was 20.9 µM (active).
`C[C@H](NC(=O)c1sccc1OCc1ccc(Cl)cc1)c1ccccc1`: the Potency was 16.6 µM (active).
For the compound `COc1ccc2c(Oc3ccc(NC(=O)c4c(C)n(CC(C)(C)O)n(-c5ccccc5)c4=O)cc3F)ccnc2c1`, the Potency was 23.5 µM (active).
On the same count and under the same terms, next, `CC1(C)CCC(CN2CCN(c3ccc(C(=O)NS(=O)(=O)c4ccc(NCC5CCOCC5)c([N+](=O)[O-])c4)c(Oc4cnc5[nH]ccc5c4)c3)CC2)=C(c2ccc(Cl)cc2)C1`: 0.0148 µM (active); `O=C(Nc1cccc(Br)c1)c1cccc(S(=O)(=O)N2CCCCCC2)c1`: 18.7 µM (active); `CNC(=O)c1ccccc1Sc1ccc2c(C=Cc3ccccn3)n[nH]c2c1`: 0.935 µM (active).
Still for that read-out and setting: the same measure for `O=C(Nc1cc(Cl)cc2c1[nH]c1cnccc12)c1cccnc1`: 16.6 µM (active); for `CCCCCNC(=O)N1CCC(CN(Cc2ccc(Cl)cc2)Cc2ccc([N+](=O)[O-])s2)C1` (stereo not drawn): 23.5 µM (active); for `Cc1ccccc1C(C(=O)NC1CCCCC1)N(C(=O)Cn1ccnc1C)c1cccc(F)c1` (stereo not drawn): 23.5 µM (active).
The same measure, in the same setting: the same measure for `O=c1cc(CN2CCOCC2)occ1OCCCCCSc1ccnc2cc(C(F)(F)F)ccc12`: 16.6 µM (active).
With `O=C(N[C@@H](c1ccccc1)[C@@H]1CCCCN1)c1cccc(C(F)(F)F)c1Cl`, the Potency is 18.7 µM (active).
Same read-out and setting: the same measure for `COc1cccc2c1CCCC2CCCN1CCN(C2CCCCC2)CC1` (stereo not drawn): 16.6 µM (active); for `Cc1cc(OCCCc2c(C(=O)O)n(Cc3cccnc3)c3c(-c4c(COc5ccc(N6CCN([S+](C)(=O)[O-])CC6)cc5)nn(C)c4C)cccc23)cc(C)c1Cl`: 23.5 µM (active).
The same measure, in the same setting: the same measure for `CN[C@@H](C)C(=O)N[C@H]1CN(C(=O)CC(C)C)CC[C@H]2CC[C@@H](C(=O)NC(c3ccccc3)c3ccccc3)N2C1=O`: 20.9 µM (active); for `Cc1ccc(F)c(NC(=O)Nc2ccc(-c3cccc4[nH]nc(N)c34)cc2)c1`: 20.9 µM (active).
The same measure, in the same setting: next, `CC(C)C(=O)Nc1ncc(-c2cc(C(F)F)nn2-c2c(Cl)cccc2Cl)s1`: 18.7 µM (active); `C[C@]12CCC3c4ccc(O)cc4CCC3C1CCC2=O` (stereo partly drawn): 0.0019 µM (active).
On to `CCOC1OC(=O)C[C@H]1NC(=O)[C@@H]1CCCN1C(=O)[C@@H](NC(=O)c1ccc(N)c(Cl)c1)C(C)(C)C` (stereo partly drawn), for which the “viability, % of control” value is 143% (inactive).
`NS(=O)(=O)c1ccc(NC2=CC(=O)c3ccccc3C2=O)cc1`: the Potency was 4.69 µM (active).
On the same count and under the same terms, next, `Cc1c(O)cccc1C(=O)N[C@@H](CSc1ccccc1)[C@H](O)CN1C[C@H]2CCCC[C@@H]2C[C@@H]1C(=O)NC(C)(C)C`: 23.5 µM (active); `CC(=O)O[C@]1(C(C)=O)CC[C@@H]2[C@@H]3C[C@H](C)C4=CC(=O)CC[C@]4(C)[C@H]3CC[C@@]21C`: 16.6 µM (active).
`O=C(O)[C@H]1O[C@H](Oc2cc3oc(-c4ccccc4)cc(=O)c3c(O)c2O)[C@H](O)[C@@H](O)[C@H]1O`: the Potency is 23.5 µM (active).
The same measure, in the same setting: the same measure for `Cc1c(NC(=O)c2ccc(C(C)(C)C)cc2)cccc1-c1cn(C)c(=O)c(Nc2ccc(C(=O)N3CCOCC3)cc2)n1`: 16.6 µM (active).
